# Source: PubChem BioAssay (EPA / NIEHS)
# Results filed as inconclusive are left out. Active and inactive are the calls of the source. Rule for the calls: active = hit-call score of the fitted dose curve at least 0.9, where 1 is the maximum; inconclusive = response in the unintended direction; inactive = score below 0.9.
# How the values were obtained:
# [1] = molecular target: rat Adrenergic Receptor, Beta (Adrb), Non-selective Binding, Adrb1 (gene 24925) (UniProt P18090); assay: NVS_GPCR_rAdrb_NonSelective: NovaScreen (NVS) G Protein-Coupled Receptor Assay for rat Adrenergic Receptor, Beta (Adrb), Non-selective Binding (AID 2283298)
# How it was run: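 Rat cortical membranes incubated 1 h with beta-adrenergic radioligand and test chemical; bound ligand measured by filtration and scintillation counting. Screen at 25 uM duplicate, then concentration series with 50 uM maximum; loss of signal versus DMSO.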
# [2] = molecular target: rat Gamma-Aminobutyric Acid Type B Receptor (GABBR), Gabbr1 (gene 81657) (UniProt Q9Z0U4); assay: NVS_GPCR_rGABBR: NovaScreen (NVS) G Protein-Coupled Receptor Assay for rat Gamma-Aminobutyric Acid Type B Receptor (GABBR) (AID 2283301)
# How it was run: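 Rat cortical membrane preparation, competitive radioligand binding for 1 h with filtration and scintillation readout. Actives from duplicate single-point 25 uM screening proceeded to concentration series with 50 uM top concentration.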
# [3] = molecular target: rat Histamine Receptor (H3), Hrh3 (gene 85268) (UniProt Q9QYN8); assay: NVS_GPCR_rH3: NovaScreen (NVS) G Protein-Coupled Receptor Assay for rat Histamine Receptor (H3) (AID 2283303)
# How it was run: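 Filter-binding radioligand competition on rat forebrain membranes, 1 h incubation; compounds screened at 25 µM in duplicate and followed in concentration series to 50 µM, loss of bound signal vs DMSO.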
# Adra2b (gene 24174) = Adra2b (gene 24174) (UniProt P19328); assay: NVS_GPCR_rmAdra2B: NovaScreen (NVS) G Protein-Coupled Receptor Assay for hybird cells Adrenergic, Alpha 2B Receptor (Adra2B) (AID 2283306)
# How it was run: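 Compounds screened first at 25 uM in duplicate, with actives followed up in concentration-response; specific radioligand displacement from hybrid neuroglioma/blastoma cell membrane preparations measured by filter scintillation counting after 1 h, normalized to DMSO.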
# [4] = molecular target: human Neonicotinoid receptor (NNR), CHRNA2 (gene 1135) (UniProt Q15822); assay: NVS_LGIC_hNNR_NBungSens: NovaScreen (NVS) Ligand-Gated Ion Channel Assay for human Neonicotinoid receptor (NNR) (AID 2283313)
# How it was run: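 Compounds first screened in duplicate at 25 uM, then actives re-tested in single-replicate dose series up to 50 uM. Binding measured as displacement of specific radioligand from neuroblastoma membrane receptors after 2 h, scintillation read on filters.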
# [5] = molecular target: rat Neonicotinoid receptor (NNR), Chrna7 (gene 25302) (UniProt Q05941); assay: NVS_LGIC_rNNR_BungSens: NovaScreen (NVS) Ligand-Gated Ion Channel Assay for rat Neonicotinoid receptor (NNR) (AID 2283315)
# How it was run: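 Rat cortical membrane preparation incubated 2.5 h with tritiated or iodinated radioligand and test chemical. Bound radioactivity was filtered and counted by scintillation, and displacement was analysed against DMSO.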
# [6] = molecular target: Voltage-dependent N-type calcium channel subunit alpha-1B (Rattus norvegicus) (UniProt Q02294); assay: NVS_IC_rCaChN: NovaScreen (NVS) Ion Channel Assay for rat Calcium Channel, Type N (CaChN) (AID 2283317)
# [7] = molecular target: Sodium channel protein type 1 subunit alpha (Rattus norvegicus) (UniProt P04774); assay: NVS_IC_rNaCh_site2: NovaScreen (NVS) Ion Channel Assay for rat Sodium Channel, Site 2 (NaCh) (AID 2283322);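 note: hit means loss of radioligand binding signal relative to DMSO so AC50 marks displacement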
# How it was run: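 Initial duplicate single-point testing at 25 uM, followed by concentration-response runs for actives. Binding of radioligand to rat forebrain membranes quantified after 1 h via filter-based radiodetection.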
# NCBI gene 24521 = assay: NVS_IC_rKATPCh: NovaScreen (NVS) Ion Channel Assay for rat Potassium Channel, ATP-Sensitive (KATPCh) (AID 2283319)
# How it was run: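 Primary duplicate screen at 25 uM, then singleton concentration series to 50 uM maximum, in a rat cortex membrane radioligand displacement assay. Binding measured by filtration and scintillation 2 h post-dose; DMSO baseline.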
# [8] = molecular target: rat Neurokinin-1 Receptor (NK1), Tacr1 (gene 24807) (UniProt P14600); assay: NVS_GPCR_rNK1: NovaScreen (NVS) G Protein-Coupled Receptor Assay for rat Neurokinin-1 Receptor (NK1) (AID 2283309)
# How it was run: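 Competitive radioligand binding to NK1 in rat submaxillary membranes, 1 h incubation, filtration and scintillation read-out. Compounds first screened at 25 uM in duplicate, then concentration-response for actives; signal loss relative to DMSO.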
# [9] = molecular target: rat Neurokinin-3 Receptor (NK3), Tacr3 (gene 24808) (UniProt P16177); assay: NVS_GPCR_rNK3: NovaScreen (NVS) G Protein-Coupled Receptor Assay for rat Neurokinin-3 Receptor (NK3) (AID 2283310)
# How it was run: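 Filter-based radioligand displacement on rat cortex membrane preparations, read by scintillation 2 h post-dose. Chemicals first tested in duplicate at 25 uM; actives followed up in concentration series with a 50 uM maximum.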
# [10] = molecular target: rat Opioid Receptor, Non-selective Sodium (Na+) Binding, Oprm1 (gene 25601) (UniProt P33535); assay: NVS_GPCR_rOpiate_NonSelectiveNa: NovaScreen (NVS) G Protein-Coupled Receptor Assay for rat Opioid Receptor, Non-selective Sodium (Na+) Binding (AID 2283311)
# How it was run: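 Filtration radioligand binding on rat forebrain membrane preparations, read 1.5 h after dosing. Single-concentration 25 µM primary screen in duplicate, followed by singleton concentration series to 50 µM max for actives; DMSO baseline.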
# [11] = molecular target: bovine Gamma-Aminobutyric Acid Type A Receptor BDZ, alpha 1 site (GABARa1), GABRA1 (gene 780973) (UniProt P08219); assay: NVS_LGIC_bGABARa1: NovaScreen (NVS) Ligand-Gated Ion Channel Assay for bovine Gamma-Aminobutyric Acid Type A Receptor BDZ, alpha 1 site (GABARa1) (AID 2283321)
# How it was run: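 Bovine cortex membrane preparation, benzodiazepine site on GABA-A alpha1; specific radioligand displacement read after 0.75 h by filtration and scintillation. Screen at 25 uM, then singleton titrations up to 50 uM; DMSO baseline.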
# [12] = molecular target: rat Vasopressin 1 Receptor (V1), Avpr1a (gene 25107) (UniProt P30560); assay: NVS_GPCR_rV1: NovaScreen (NVS) G Protein-Coupled Receptor Assay for rat Vasopressin 1 Receptor (V1) (AID 2283316)
# How it was run: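 Concentration-response up to 50 uM for chemicals passing a threshold such as 30% inhibition in an initial duplicate 25 uM screen. Displacement of radioligand from rat liver membranes measured after 1.5 h by filtration and scintillation.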
# [13] = NVS_IC_rCaDHPRCh_L: NovaScreen (NVS) Ion Channel Assay for rat Calcium Channel, Type L, Dihydropyridine Site (CaDHPRCh_L) (AID 2283320)
# How it was run: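 Rat cortex membrane preparation; dihydropyridine-site radioligand displacement read 1 h post-dose by filtration and scintillation. Primary single-point screen 25 uM in duplicate, then concentration series to 50 uM maximum; DMSO as negative control.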
# [14] = molecular target: rat Opioid Receptor, Non-selective Binding, Oprm1 (gene 25601) (UniProt P33535); assay: NVS_GPCR_rOpiate_NonSelective: NovaScreen (NVS) G Protein-Coupled Receptor Assay for rat Opioid Receptor, Non-selective Binding (AID 2283318)
# How it was run: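 Filter-based radioligand displacement using rat forebrain membrane preparations, measured 1.5 h post-dosing. Single-concentration duplicate screen at 25 uM, follow-up in concentration series; activity taken as signal loss relative to DMSO.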
# [15] = molecular target: rat Corticotropin Releasing Factor Receptor (CRF), Crhr1 (gene 58959) (UniProt P35353); assay: NVS_GPCR_rCRF: NovaScreen (NVS) G Protein-Coupled Receptor Assay for rat Corticotropin Releasing Factor Receptor (CRF) (AID 2283300)
# How it was run: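 Single-concentration (25 uM, duplicate) radioligand binding on rat cortical membrane preparations, counted by scintillation after 2 h. Activity scored as signal loss relative to DMSO negative control.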
# [16] = molecular target: rat Somatostatin Receptor (SST), Sstr1 (gene 25033) (UniProt P28646); assay: NVS_GPCR_rSST: NovaScreen (NVS) G Protein-Coupled Receptor Assay for rat Somatostatin Receptor (SST) (AID 2283314)
# How it was run: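 Single-concentration duplicate screen (25 uM), then concentration-response up to 50 uM for chemicals passing a threshold such as 30% inhibition. Membranes came from rat forebrain. Binding was measured 1 h post-dose by filter radiodetection and scintillation, relative to DMSO.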
# [17] = molecular target: Metabotropic glutamate receptor 1 (Rattus norvegicus) (UniProt P23385); assay: NVS_GPCR_rmMGluR1: NovaScreen (NVS) G Protein-Coupled Receptor Assay for rat Glutamate Metabotropic Receptor 1 (MGluR1) (AID 2283305)
# How it was run: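 Binding to native receptor from rat cerebellum extract, measured as displacement of a radioligand (scintillation counting, filter separation) after 1 hour. Compounds tested at 25 uM in duplicate, then titrated to a 50 uM maximum.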
# NCBI gene 257648 = assay: NVS_IC_rCaChN: NovaScreen (NVS) Ion Channel Assay for Calcium Channel, Type N (CaChN) (AID 2283317)
# Chain of rat Neurokinin-1 Receptor (NK1), Tacr1 (gene 24807) (P14600 whole entry, looked up): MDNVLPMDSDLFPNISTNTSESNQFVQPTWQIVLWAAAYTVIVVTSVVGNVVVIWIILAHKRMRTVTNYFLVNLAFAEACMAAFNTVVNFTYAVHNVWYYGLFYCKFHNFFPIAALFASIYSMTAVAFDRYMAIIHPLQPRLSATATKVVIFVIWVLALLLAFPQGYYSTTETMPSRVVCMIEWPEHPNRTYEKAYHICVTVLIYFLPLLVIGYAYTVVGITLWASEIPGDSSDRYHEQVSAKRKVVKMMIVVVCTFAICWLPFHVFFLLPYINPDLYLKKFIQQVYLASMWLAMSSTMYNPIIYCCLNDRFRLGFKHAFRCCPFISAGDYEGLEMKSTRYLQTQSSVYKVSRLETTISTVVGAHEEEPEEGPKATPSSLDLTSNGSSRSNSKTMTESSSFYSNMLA
# Chain of rat Opioid Receptor, Non-selective Sodium (Na+) Binding, Oprm1 (gene 25601) (P33535 whole entry, looked up): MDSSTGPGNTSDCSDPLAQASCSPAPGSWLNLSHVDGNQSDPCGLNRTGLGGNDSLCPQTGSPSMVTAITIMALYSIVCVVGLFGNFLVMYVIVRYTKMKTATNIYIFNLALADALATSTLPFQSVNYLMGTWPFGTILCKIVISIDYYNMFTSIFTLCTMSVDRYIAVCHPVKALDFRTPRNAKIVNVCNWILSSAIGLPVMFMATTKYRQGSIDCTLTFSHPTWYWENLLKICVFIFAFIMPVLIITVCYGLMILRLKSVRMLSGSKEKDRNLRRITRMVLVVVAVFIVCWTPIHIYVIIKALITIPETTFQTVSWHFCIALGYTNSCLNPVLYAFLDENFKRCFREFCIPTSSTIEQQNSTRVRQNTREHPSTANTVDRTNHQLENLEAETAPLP
# Chain of rat Opioid Receptor, Non-selective Binding, Oprm1 (gene 25601) (P33535 whole entry, looked up): as above
# Chain of rat Somatostatin Receptor (SST), Sstr1 (gene 25033) (P28646 whole entry, looked up): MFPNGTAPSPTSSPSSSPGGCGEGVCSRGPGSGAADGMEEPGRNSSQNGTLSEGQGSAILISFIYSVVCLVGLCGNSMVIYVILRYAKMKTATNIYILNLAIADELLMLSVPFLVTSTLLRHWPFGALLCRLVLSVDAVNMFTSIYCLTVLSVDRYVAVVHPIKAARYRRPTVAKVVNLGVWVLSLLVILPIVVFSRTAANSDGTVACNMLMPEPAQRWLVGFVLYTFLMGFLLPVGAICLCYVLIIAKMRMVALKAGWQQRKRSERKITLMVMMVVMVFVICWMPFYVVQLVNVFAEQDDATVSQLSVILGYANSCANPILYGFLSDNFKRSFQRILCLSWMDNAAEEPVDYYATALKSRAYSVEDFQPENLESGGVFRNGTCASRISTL
# Chain of rat Neurokinin-3 Receptor (NK3), Tacr3 (gene 24808) (P16177 whole entry, looked up): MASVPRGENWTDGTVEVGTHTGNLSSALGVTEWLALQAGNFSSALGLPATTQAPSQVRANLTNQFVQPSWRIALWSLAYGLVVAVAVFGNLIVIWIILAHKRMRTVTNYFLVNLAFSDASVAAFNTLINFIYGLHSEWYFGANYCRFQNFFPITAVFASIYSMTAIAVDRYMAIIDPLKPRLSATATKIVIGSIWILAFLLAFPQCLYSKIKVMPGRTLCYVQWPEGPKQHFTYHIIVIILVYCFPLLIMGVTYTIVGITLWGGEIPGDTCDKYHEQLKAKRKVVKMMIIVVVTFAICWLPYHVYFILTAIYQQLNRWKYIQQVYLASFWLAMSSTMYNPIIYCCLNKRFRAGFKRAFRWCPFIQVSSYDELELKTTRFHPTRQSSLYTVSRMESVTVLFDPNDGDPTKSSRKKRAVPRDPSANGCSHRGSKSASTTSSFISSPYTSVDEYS
# Chain of rat Neonicotinoid receptor (NNR), Chrna7 (gene 25302) (Q05941 whole entry, looked up): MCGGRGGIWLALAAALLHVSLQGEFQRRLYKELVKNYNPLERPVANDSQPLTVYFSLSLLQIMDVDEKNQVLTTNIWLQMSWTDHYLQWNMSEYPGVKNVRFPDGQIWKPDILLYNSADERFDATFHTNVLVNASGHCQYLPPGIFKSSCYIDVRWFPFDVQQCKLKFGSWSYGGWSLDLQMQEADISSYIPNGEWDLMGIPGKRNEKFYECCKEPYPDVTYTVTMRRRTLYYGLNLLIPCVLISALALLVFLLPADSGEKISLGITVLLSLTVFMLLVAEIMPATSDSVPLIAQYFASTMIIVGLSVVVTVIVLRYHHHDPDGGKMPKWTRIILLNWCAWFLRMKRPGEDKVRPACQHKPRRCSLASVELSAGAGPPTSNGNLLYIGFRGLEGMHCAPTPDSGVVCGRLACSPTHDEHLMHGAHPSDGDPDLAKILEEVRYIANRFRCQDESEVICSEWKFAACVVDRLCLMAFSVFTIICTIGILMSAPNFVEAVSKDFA
# Chain of Adra2b (gene 24174) (P19328 whole entry, looked up): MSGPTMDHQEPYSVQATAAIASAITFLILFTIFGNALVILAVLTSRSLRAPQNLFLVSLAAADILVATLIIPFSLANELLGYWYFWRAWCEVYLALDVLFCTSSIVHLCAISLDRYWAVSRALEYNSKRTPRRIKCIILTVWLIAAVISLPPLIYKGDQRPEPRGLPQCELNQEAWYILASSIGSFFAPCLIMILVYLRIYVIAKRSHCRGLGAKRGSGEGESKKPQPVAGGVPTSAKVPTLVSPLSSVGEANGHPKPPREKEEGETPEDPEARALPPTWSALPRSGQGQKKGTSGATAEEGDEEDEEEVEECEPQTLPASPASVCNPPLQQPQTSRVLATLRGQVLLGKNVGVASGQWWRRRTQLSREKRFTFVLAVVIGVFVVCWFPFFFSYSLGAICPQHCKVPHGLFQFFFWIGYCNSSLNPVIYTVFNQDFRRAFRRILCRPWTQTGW
# Chain of rat Adrenergic Receptor, Beta (Adrb), Non-selective Binding, Adrb1 (gene 24925) (P18090 whole entry, looked up): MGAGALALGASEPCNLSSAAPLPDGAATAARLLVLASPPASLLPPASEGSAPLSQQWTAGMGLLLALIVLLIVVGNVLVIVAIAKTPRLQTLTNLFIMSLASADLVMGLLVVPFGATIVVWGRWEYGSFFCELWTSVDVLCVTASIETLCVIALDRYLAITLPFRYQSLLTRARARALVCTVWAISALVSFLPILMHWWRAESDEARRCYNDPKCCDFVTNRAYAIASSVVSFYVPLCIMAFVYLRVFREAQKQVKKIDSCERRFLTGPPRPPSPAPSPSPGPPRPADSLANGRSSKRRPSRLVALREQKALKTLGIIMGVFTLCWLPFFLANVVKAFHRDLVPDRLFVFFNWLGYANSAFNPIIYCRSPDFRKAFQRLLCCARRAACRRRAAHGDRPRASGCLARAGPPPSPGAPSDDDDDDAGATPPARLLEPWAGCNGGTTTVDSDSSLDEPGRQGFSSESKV
# Chain of bovine Gamma-Aminobutyric Acid Type A Receptor BDZ, alpha 1 site (GABARa1), GABRA1 (gene 780973) (P08219 whole entry, looked up): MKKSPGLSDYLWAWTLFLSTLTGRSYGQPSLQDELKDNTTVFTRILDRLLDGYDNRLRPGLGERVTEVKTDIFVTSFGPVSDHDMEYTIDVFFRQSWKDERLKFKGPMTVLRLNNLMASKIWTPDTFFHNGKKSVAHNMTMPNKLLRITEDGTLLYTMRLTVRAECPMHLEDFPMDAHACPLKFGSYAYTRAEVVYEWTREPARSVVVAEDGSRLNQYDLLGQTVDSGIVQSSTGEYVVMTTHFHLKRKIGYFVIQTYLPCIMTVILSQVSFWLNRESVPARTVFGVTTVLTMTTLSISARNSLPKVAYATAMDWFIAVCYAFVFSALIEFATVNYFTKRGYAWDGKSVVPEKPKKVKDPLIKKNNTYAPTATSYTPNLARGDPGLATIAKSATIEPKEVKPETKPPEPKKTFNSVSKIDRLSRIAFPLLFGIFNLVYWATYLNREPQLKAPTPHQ
# Chain of Metabotropic glutamate receptor 1 (Rattus norvegicus) (P23385 whole entry, looked up): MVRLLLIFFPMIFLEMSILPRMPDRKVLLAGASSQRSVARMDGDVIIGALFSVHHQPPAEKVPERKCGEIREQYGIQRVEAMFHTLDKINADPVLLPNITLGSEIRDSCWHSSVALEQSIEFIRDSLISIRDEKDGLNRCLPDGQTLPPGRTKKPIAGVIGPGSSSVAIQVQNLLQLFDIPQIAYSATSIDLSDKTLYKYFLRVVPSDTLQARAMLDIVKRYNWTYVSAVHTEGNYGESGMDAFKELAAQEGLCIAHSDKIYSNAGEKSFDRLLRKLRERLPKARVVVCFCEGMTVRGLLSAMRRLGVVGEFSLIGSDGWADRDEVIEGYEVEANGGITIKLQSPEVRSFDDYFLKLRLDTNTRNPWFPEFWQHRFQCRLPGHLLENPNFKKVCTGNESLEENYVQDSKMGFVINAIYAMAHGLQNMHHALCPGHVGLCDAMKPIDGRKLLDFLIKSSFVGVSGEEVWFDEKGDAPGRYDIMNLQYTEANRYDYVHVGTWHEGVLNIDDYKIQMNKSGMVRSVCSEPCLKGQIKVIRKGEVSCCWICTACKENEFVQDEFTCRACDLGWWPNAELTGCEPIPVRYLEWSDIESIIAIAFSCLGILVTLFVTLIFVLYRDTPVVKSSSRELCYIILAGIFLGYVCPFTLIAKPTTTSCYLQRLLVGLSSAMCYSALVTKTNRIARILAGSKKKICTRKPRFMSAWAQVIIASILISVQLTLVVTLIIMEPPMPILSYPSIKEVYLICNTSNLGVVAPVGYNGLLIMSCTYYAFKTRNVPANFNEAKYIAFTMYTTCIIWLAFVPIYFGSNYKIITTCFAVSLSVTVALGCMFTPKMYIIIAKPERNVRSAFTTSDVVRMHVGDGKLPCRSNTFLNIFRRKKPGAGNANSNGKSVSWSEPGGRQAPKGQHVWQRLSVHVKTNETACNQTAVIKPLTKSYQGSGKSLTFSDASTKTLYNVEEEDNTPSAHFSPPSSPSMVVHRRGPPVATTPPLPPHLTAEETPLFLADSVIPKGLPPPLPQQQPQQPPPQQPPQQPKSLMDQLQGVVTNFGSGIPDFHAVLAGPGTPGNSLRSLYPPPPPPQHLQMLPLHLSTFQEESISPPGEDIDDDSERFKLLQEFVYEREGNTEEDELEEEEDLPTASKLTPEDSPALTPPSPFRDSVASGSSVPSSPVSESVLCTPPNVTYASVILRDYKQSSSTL
structure (smiles),measurement,setting,value
O=C(N[C@H]1CN2CCC1CC2)c1cc2ccoc2cn1,outcome,[1],inactive
same,outcome,[2],inactive
same,AC50,[3],1.75 µM (active)
same,AC50,Adra2b (gene 24174),16.4 µM (active)
same,AC50,[4],17.7 µM (active)
same,AC50,[5],0.0114 µM (active)
same,outcome,[6],inactive
same,AC50,[7],11.7 µM (active)
Cc1cc(O)ccc1Cl,outcome,NCBI gene 24521,inactive
Cc1cc2c3c(c1)C(c1ccccc1)=N[C@@H](NC(=O)c1ccncc1)C(=O)N3CC2,outcome,[8],inactive
same,AC50,[9],0.073 µM (active)
same,outcome,[10],inactive
same,AC50,[11],25 µM (active)
CCC(C)(CC)c1cc(NC(=O)c2c(OC)cccc2OC)on1,outcome,[9],inactive
same,AC50,[12],2.57 µM (active)
same,outcome,[13],inactive
CC1=C2C[C@H]3[C@@H](CC=C4C[C@@H](O)CC[C@@]43C)[C@@H]2CC[C@]12O[C@@H]1C[C@H](C)CN[C@H]1[C@H]2C,outcome,[14],inactive
same,AC50,[7],0.171 µM (active)
Clc1ccc(C(c2ccccc2Cl)C(Cl)(Cl)Cl)cc1 (configuration not stated),outcome,[6],inactive
CCSC(=O)N(CC)C1CCCCC1,AC50,[8],40.1 µM (active)
CCOP(=S)(OCC)SCSC(C)(C)C,outcome,[5],inactive
COc1ccc(O)c(C(C)(C)C)c1,AC50,[7],38.2 µM (active)
CC(c1ccc(O)cc1)(c1ccc(O)cc1)c1ccc(O)cc1,outcome,[15],inactive
same,outcome,[11],inactive
ClC1=C(Cl)[C@]2(Cl)[C@@H]3[C@@H]4C[C@@H]([C@H]5O[C@@H]45)[C@@H]3[C@@]1(Cl)C2(Cl)Cl,AC50,[16],10.6 µM (active)
C[C@]12CCC(=O)C=C1CC[C@@H]1[C@@H]2CC[C@@]2(C)[C@H]1CC[C@]2(C)O,AC50,[7],3.26 µM (active)
CCC(C)(c1ccc(O)cc1)c1ccc(O)cc1,AC50,[10],25 µM (active)
same,AC50,[14],15.6 µM (active)
same,AC50,[7],13.7 µM (active)
CC(C)(c1ccccc1)c1ccc(O)cc1,outcome,[10],inactive
same,AC50,[13],25 µM (active)
same,AC50,[7],31.4 µM (active)
O=C(NC(=O)c1c(F)cccc1F)Nc1cc(Cl)c(OC(F)(F)C(F)F)c(Cl)c1,outcome,[10],inactive
CCCCCCCCCC[N+](C)(C)CCCCCCCCCC,AC50,[17],17.6 µM (active)
same,outcome,Adra2b (gene 24174),inactive
same,outcome,[8],inactive
same,outcome,[9],inactive
same,outcome,[10],inactive
same,outcome,[16],inactive
same,AC50,NCBI gene 257648,41.7 µM (active)
same,AC50,[13],10.2 µM (active)
same,AC50,[7],1.03 µM (active)
Cc1cc(-c2ccc(N)c(C)c2)ccc1N,outcome,[1],inactive
CN(C)CCO,AC50,[13],25 µM (active)
CCCCCCCCCc1ccc(O)cc1,outcome,[9],inactive
same,outcome,[6],inactive
C[C@]12CCC(=O)C=C1CC[C@@H]1[C@@H]2CC[C@]2(C)C(=O)CC[C@@H]12,outcome,[10],inactive
same,AC50,[16],17.6 µM (active)
same,outcome,[14],inactive
same,AC50,[7],25 µM (active)
ClC1=C(Cl)[C@]2(Cl)[C@@H]3[C@H]4C[C@H]([C@@H]5O[C@H]45)[C@@H]3[C@@]1(Cl)C2(Cl)Cl,AC50,[16],9.78 µM (active)
same,outcome,[6],inactive
CCC(=O)O[C@H]1CC[C@H]2[C@@H]3CCC4=CC(=O)CC[C@]4(C)[C@H]3CC[C@]12C,outcome,[17],inactive
same,outcome,[9],inactive
same,outcome,[6],inactive
Oc1ccc(C(c2ccc(O)cc2)(C(F)(F)F)C(F)(F)F)cc1,AC50,[10],25 µM (active)
same,AC50,[7],5.87 µM (active)
